# Test results: PMC7862700, “An all-to-all approach to the identification of sequence-specific readers for epigenetic DNA modifications on cytosine”
# Assays:
# Test in all cases: DAPPL (digital affinity profiling via proximity ligation, sequencing); 10 mM Tris-HCl pH 7.5, 50 mM NaCl, 1 mM DTT, 4% glycerol, room temperature, 30 min; GST-TFs on glutathione beads, 16-mer random dsDNA library, 0.1% formaldehyde crosslink after washing; high values mean tight binding
# Conditions in all cases: protein: recombinant; tags: N-terminal GST; dsDNA, one strand shown
# ETV1 = ETV1 (Homo sapiens, UniProt P50549 1-477)
# How it was run: (§1)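 Sequencing on an Illumina NextSeq500 followed washing, crosslinking with 0.1% formaldehyde, proximity ligation (BsaI/T4 ligase, 1 h, 37 °C) and PCR amplification of pools that had been incubated for 30 min at room temperature with 200 nmole of a random double-stranded 16-mer DNA library in Tris/NaCl/DTT/glycerol buffer. Each pool held DNA-barcoded human transcription factors, expressed in yeast as GST fusions and captured on glutathione beads, plus a tag-only sample. Binding signal is a hexamer's read frequency for a factor divided by its frequency in the tag-only sample.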
# ERF = target: T1, ERF (Homo sapiens, UniProt P50548 1-548)
# T1 sequence: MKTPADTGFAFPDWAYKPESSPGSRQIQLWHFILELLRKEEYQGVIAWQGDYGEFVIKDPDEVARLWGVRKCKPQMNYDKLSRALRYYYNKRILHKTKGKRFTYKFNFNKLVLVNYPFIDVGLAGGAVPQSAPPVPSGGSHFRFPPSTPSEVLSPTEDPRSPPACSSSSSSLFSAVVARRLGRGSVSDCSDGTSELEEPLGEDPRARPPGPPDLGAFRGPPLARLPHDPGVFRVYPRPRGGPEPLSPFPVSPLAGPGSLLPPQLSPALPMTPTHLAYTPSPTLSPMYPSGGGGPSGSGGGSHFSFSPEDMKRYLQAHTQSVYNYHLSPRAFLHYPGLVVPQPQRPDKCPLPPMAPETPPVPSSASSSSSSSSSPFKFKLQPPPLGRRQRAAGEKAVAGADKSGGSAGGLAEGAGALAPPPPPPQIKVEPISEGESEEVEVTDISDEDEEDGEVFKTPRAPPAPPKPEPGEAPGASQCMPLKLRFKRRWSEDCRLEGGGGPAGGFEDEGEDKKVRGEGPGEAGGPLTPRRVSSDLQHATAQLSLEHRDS
# How it was run: as §1
# ETV3L = target: T2, ETV3L (Homo sapiens, UniProt Q6ZN32 1-361)
# T2 sequence: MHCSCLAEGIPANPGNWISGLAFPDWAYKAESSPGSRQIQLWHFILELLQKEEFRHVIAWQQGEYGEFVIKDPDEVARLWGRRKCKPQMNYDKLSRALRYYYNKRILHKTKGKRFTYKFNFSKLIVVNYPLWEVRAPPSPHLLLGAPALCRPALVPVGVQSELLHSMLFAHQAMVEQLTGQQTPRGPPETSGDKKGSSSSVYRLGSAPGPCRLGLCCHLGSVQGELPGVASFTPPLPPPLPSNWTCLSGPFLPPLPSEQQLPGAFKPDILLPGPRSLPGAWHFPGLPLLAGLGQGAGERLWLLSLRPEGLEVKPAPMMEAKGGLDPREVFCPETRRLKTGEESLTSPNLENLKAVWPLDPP
# How it was run: as §1
# ETS2 = target: T3, ETS2 (Homo sapiens, UniProt P15036 1-469)
# T3 sequence: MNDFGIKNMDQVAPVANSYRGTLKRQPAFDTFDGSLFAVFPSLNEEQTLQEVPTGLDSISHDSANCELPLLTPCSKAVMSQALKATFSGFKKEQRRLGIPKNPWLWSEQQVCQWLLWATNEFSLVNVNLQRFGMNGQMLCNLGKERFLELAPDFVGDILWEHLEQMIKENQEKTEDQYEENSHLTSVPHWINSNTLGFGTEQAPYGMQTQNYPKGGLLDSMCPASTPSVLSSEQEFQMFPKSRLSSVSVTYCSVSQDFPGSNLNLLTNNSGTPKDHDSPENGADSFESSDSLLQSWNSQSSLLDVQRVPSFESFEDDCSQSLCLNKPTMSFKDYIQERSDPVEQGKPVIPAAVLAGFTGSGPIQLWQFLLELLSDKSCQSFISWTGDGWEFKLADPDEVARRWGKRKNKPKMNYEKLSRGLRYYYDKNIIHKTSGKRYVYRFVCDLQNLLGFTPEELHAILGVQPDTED
# How it was run: as §1
# SPDEF = target: T4, SPDEF (Homo sapiens, UniProt O95238 1-335)
# T4 sequence: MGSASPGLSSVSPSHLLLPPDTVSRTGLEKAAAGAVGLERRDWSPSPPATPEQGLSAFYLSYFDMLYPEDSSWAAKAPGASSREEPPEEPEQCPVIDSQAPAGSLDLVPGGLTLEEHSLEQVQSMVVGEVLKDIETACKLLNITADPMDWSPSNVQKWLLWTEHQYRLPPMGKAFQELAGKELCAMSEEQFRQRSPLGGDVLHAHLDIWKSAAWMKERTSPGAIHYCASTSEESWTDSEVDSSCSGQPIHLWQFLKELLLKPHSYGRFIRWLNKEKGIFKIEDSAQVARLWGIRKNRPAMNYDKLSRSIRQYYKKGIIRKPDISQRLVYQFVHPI
# How it was run: as §1
# ETV7 = target: T5, ETV7 (Homo sapiens, UniProt Q9Y603 1-341)
# T5 sequence: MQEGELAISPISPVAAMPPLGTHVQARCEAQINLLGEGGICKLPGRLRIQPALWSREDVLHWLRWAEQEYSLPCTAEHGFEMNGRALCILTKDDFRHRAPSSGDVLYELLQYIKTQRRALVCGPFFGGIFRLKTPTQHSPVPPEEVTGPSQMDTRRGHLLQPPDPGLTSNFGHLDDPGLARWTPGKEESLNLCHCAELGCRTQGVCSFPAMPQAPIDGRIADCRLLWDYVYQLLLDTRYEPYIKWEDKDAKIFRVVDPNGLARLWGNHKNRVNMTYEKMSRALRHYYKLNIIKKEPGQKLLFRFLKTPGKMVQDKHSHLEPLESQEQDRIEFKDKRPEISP
# How it was run: as §1
# ELF5 = target: T6, ELF5 (Homo sapiens, UniProt Q9UKW6-2 1-255)
# T6 sequence: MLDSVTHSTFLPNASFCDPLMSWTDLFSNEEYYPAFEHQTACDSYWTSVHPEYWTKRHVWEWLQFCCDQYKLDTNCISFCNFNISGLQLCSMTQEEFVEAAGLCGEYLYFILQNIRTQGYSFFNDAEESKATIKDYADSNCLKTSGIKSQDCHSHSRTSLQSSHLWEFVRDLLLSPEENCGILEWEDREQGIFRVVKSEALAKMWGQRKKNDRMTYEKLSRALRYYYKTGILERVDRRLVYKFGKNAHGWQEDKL
# How it was run: as §1
# ETV3 = target: T7, ETV3 (Homo sapiens, UniProt P41162-2 1-143)
# T7 sequence: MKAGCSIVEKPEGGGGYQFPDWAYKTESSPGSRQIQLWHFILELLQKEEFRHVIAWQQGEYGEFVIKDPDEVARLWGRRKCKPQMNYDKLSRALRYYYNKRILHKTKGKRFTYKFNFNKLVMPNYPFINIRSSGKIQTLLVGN
# How it was run: as §1
# ETV6 = ETV6 (Homo sapiens, UniProt P41212 1-452)
# How it was run: as §1
# Chain of ETV6 (P41212 whole entry): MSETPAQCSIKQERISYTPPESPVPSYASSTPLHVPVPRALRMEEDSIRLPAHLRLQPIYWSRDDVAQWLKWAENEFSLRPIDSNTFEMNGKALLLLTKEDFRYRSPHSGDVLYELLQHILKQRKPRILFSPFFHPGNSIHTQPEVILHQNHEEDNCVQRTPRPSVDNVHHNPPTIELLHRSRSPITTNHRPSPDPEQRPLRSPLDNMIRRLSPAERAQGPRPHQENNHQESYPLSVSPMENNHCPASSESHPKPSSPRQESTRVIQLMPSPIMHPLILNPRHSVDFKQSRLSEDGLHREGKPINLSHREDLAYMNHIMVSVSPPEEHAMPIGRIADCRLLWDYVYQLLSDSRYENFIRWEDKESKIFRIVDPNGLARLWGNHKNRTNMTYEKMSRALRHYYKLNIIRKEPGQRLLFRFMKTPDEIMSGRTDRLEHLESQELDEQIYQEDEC
# Chain of ETV1 (P50549 whole entry, the tested form may be a part): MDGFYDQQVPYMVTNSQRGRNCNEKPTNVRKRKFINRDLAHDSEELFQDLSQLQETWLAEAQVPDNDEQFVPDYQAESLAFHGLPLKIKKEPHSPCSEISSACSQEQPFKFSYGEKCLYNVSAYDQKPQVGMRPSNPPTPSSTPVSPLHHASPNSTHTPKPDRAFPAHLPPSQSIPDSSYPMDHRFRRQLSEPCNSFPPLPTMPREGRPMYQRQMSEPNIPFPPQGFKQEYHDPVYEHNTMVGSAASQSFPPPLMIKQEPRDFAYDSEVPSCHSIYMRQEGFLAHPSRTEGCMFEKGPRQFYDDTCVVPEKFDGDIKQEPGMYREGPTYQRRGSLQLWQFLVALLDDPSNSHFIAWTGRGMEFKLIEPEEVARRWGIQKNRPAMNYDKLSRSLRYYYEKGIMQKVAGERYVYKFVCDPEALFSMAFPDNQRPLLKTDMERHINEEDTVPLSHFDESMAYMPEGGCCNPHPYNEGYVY
sequence,measurement,setting,value
ATAACA,binding signal,ETV1,"1.24 fold enrichment (6-mer frequency, TF over GST control)"
same,binding signal,ERF,"1.31 fold enrichment (6-mer frequency, TF over GST control)"
same,binding signal,ETV3L,"1.28 fold enrichment (6-mer frequency, TF over GST control)"
same,binding signal,ETS2,"1.27 fold enrichment (6-mer frequency, TF over GST control)"
same,binding signal,SPDEF,"1.21 fold enrichment (6-mer frequency, TF over GST control)"
same,binding signal,ETV7,"1.32 fold enrichment (6-mer frequency, TF over GST control)"
same,binding signal,ELF5,"1.28 fold enrichment (6-mer frequency, TF over GST control)"
same,binding signal,ETV3,"1.2 fold enrichment (6-mer frequency, TF over GST control)"
same,binding signal,ETV6,"1.26 fold enrichment (6-mer frequency, TF over GST control)"
